What all share (assay): DAPPL (digital affinity profiling via proximity ligation, sequencing); 10 mM Tris-HCl pH 7.5, 50 mM NaCl, 1 mM DTT, 4% glycerol, room temperature, 30 min; GST-TFs on glutathione beads, 16-mer random dsDNA library, 0.1% formaldehyde crosslink after washing; high values mean tight binding
For assay [1], the target named is T1, FEV (Homo sapiens, UniProt Q99581 1-238).
T1 sequence: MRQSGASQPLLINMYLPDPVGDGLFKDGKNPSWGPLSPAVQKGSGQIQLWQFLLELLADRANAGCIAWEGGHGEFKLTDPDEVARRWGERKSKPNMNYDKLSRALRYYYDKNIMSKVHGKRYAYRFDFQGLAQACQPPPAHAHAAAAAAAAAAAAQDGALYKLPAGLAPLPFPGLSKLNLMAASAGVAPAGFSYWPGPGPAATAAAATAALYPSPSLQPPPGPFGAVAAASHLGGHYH
To be noted: protein: recombinant; tags: N-terminal GST; dsDNA, one strand shown. A digest of the protocol:
(§1)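 Human transcription factors were made in yeast as GST fusions, captured on glutathione beads and barcoded with DNA. With a tag-only sample included, the pool was incubated with 200 nmole of a random double-stranded 16-mer DNA library in Tris/NaCl/DTT/glycerol buffer at room temperature for 30 min, then crosslinked with 0.1% formaldehyde after washing, ligated by proximity, amplified and sequenced. For binding signal, each hexamer's read frequency for a factor is divided by its frequency for the tag-only sample.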

Assay [2] concerns the target ETV5 (Homo sapiens, UniProt P41161 1-510). Particulars: protein: recombinant; tags: N-terminal GST; dsDNA, one strand shown. The method, boiled down:
as §1

Assay [3] concerns the target HSF1 (Homo sapiens, UniProt Q00613 1-529). To be noted: protein: recombinant; tags: N-terminal GST; chain copies: 3; dsDNA, one strand shown. A digest of the protocol: as §1
Assay [4] deals with T2, SPIC (Homo sapiens, UniProt Q8N5J4 1-248).
T2 sequence: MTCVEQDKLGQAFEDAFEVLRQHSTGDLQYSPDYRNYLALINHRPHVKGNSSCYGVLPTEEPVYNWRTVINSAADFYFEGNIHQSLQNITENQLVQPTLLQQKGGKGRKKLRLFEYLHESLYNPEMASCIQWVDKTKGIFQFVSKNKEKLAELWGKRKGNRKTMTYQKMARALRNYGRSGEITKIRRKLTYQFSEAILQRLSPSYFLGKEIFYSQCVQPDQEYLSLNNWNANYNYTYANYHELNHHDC
Particulars: protein: recombinant; tags: N-terminal GST; dsDNA, one strand shown. The method, boiled down: as §1

For assay [5], the target named is ELF4 (Homo sapiens, UniProt Q99607 1-663). To be noted: protein: recombinant; tags: N-terminal GST; dsDNA, one strand shown. The method, boiled down:
as §1

Assay [6] concerns the target T3, ELK4 (Homo sapiens, UniProt P28324-2 1-405).
T3 sequence: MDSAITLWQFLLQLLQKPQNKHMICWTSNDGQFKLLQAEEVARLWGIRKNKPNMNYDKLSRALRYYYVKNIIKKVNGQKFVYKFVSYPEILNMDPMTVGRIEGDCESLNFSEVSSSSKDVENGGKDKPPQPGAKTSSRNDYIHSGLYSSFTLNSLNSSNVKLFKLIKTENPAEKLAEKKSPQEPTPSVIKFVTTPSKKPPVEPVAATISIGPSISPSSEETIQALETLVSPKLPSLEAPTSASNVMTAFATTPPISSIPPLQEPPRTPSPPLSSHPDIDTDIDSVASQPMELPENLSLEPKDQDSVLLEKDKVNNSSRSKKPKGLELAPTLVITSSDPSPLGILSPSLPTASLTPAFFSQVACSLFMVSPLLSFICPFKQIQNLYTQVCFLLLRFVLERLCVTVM
To be noted: protein: recombinant; tags: N-terminal GST; dsDNA, one strand shown. The method, boiled down:
as §1

Assay [7] has as its target T4, ETV2 (Homo sapiens, UniProt O00321 1-342).
T4 sequence: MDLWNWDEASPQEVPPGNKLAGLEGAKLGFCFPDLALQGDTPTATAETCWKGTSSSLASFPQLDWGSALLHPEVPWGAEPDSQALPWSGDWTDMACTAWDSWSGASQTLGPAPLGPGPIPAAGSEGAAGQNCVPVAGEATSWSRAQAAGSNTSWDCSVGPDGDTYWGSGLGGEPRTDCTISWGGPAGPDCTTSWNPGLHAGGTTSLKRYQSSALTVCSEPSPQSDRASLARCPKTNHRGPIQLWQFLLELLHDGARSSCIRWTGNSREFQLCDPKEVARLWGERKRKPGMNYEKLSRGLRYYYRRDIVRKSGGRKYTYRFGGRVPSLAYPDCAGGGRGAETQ
Particulars: protein: recombinant; tags: N-terminal GST; dsDNA, one strand shown. The method, boiled down:
as §1

The target in assay [8] is T5, ELF3 (Homo sapiens, UniProt P78545 1-371).
T5 sequence: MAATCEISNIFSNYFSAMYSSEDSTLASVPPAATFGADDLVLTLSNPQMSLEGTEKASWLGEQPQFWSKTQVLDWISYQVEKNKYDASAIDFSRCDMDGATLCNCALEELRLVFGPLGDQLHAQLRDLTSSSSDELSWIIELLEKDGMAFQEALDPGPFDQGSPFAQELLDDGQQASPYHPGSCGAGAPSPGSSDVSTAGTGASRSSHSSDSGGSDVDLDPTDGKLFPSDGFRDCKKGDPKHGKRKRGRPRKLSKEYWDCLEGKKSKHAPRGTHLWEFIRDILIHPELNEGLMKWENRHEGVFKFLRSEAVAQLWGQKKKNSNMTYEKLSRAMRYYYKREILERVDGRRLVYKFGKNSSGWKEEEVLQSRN
Particulars: protein: recombinant; tags: N-terminal GST; dsDNA, one strand shown. The method, boiled down:
as §1

Assay [9] has as its target CRX (Homo sapiens, UniProt O43186 1-299). To be noted: protein: recombinant; tags: N-terminal GST; dsDNA, one strand shown. A digest of the protocol: as §1
In assay [10] the target is ETV1 (Homo sapiens, UniProt P50549 1-477). Particulars: protein: recombinant; tags: N-terminal GST; dsDNA, one strand shown. A digest of the protocol:
as §1

The target of assay [11] is T6, ERF (Homo sapiens, UniProt P50548 1-548).
T6 sequence: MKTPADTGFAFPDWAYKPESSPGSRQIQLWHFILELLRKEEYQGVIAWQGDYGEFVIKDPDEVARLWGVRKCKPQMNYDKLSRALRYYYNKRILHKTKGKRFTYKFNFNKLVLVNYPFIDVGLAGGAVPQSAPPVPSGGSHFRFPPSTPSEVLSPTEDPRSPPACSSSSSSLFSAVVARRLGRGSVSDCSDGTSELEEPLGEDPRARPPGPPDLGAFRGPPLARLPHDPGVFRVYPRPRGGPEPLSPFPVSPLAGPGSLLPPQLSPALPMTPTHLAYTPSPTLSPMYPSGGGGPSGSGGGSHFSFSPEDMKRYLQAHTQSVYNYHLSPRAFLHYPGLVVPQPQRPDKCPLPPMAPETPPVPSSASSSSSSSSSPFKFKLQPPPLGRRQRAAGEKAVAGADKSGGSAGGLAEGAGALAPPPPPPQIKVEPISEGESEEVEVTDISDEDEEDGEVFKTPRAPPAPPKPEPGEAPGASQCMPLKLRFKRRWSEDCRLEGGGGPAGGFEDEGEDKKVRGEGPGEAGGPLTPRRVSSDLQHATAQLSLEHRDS
Particulars: protein: recombinant; tags: N-terminal GST; dsDNA, one strand shown. The method, boiled down: as §1

The target in assay [12] is T7, ETV3L (Homo sapiens, UniProt Q6ZN32 1-361).
T7 sequence: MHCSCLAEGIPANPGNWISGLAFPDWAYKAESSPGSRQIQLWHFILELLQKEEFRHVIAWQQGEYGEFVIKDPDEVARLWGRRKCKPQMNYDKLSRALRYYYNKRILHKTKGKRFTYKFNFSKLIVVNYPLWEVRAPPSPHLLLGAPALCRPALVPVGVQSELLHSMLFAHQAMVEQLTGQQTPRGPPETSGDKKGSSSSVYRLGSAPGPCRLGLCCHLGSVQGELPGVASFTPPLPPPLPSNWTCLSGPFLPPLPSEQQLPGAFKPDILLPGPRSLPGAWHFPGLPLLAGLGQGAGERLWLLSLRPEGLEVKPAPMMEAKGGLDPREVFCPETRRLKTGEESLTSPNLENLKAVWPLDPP
Particulars: protein: recombinant; tags: N-terminal GST; dsDNA, one strand shown. A digest of the protocol: as §1

The target of assay [13] is T8, ETS2 (Homo sapiens, UniProt P15036 1-469).
T8 sequence: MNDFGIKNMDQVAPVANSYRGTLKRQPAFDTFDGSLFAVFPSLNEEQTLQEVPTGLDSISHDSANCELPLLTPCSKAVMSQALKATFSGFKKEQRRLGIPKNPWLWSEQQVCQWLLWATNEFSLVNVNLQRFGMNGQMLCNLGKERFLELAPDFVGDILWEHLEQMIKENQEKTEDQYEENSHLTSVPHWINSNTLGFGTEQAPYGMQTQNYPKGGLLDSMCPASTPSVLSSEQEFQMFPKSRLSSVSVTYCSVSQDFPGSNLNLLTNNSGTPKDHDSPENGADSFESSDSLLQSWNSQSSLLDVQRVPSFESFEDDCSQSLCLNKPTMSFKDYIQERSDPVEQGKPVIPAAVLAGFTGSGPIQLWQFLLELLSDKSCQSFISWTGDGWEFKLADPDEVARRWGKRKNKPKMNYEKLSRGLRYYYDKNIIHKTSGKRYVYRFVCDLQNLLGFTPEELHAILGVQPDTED
To be noted: protein: recombinant; tags: N-terminal GST; dsDNA, one strand shown. The method, boiled down:
as §1

Assay [14] deals with T9, SPDEF (Homo sapiens, UniProt O95238 1-335).
T9 sequence: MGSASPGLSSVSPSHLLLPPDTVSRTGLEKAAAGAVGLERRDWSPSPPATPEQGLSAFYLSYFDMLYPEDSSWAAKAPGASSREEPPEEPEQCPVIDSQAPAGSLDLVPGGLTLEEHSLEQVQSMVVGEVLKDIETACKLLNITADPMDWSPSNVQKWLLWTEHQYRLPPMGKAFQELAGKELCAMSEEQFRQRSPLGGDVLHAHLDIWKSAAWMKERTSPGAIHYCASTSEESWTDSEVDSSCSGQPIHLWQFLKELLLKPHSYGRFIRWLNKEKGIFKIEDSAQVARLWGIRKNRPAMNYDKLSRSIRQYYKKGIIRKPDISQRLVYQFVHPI
Particulars: protein: recombinant; tags: N-terminal GST; dsDNA, one strand shown. The method, boiled down: as §1

Assay [15] has as its target T10, ETV7 (Homo sapiens, UniProt Q9Y603 1-341).
T10 sequence: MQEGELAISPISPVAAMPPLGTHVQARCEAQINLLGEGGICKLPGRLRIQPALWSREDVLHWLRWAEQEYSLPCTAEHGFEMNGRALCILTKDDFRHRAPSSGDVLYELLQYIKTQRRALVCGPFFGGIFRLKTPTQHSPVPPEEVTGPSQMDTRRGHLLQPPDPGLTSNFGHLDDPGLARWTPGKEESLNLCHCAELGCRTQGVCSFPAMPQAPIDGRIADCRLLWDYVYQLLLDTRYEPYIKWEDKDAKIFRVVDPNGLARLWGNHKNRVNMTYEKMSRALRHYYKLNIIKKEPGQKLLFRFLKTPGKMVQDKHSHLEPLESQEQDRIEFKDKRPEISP
To be noted: protein: recombinant; tags: N-terminal GST; dsDNA, one strand shown. The method, boiled down: as §1

The target in assay [16] is T11, ELF5 (Homo sapiens, UniProt Q9UKW6-2 1-255).
T11 sequence: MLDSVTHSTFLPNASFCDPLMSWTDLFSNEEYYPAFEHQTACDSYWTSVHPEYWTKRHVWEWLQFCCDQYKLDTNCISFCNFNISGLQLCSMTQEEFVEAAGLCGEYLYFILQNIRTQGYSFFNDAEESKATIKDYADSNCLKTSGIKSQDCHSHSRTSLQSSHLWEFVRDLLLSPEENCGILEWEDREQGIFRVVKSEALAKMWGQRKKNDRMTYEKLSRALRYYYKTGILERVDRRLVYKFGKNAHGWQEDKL
Particulars: protein: recombinant; tags: N-terminal GST; dsDNA, one strand shown. A digest of the protocol: as §1

Assay [17] concerns the target T12, ETV3 (Homo sapiens, UniProt P41162-2 1-143).
T12 sequence: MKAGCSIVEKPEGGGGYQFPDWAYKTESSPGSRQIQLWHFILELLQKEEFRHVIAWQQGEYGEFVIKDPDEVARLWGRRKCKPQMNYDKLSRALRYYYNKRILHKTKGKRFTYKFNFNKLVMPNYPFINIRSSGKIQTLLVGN
To be noted: protein: recombinant; tags: N-terminal GST; dsDNA, one strand shown. A digest of the protocol:
as §1

Assay [18] deals with ETV6 (Homo sapiens, UniProt P41212 1-452). To be noted: protein: recombinant; tags: N-terminal GST; dsDNA, one strand shown. The method, boiled down:
as §1

Sequence of ETV5 (P41161 whole entry): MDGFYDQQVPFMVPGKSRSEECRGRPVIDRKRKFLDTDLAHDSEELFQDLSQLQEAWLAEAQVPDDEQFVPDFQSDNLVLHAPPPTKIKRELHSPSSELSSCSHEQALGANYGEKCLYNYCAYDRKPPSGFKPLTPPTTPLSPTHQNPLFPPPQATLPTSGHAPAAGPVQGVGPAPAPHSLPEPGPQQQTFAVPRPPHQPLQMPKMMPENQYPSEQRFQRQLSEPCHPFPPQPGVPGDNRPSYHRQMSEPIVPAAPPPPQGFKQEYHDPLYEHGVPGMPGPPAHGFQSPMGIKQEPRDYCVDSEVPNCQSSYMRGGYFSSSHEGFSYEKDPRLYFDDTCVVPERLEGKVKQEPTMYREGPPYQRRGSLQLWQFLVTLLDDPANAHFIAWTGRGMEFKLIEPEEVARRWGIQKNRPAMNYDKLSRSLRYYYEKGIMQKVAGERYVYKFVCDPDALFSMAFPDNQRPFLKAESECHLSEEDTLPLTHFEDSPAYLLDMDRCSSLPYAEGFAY
Sequence of CRX (O43186 whole entry): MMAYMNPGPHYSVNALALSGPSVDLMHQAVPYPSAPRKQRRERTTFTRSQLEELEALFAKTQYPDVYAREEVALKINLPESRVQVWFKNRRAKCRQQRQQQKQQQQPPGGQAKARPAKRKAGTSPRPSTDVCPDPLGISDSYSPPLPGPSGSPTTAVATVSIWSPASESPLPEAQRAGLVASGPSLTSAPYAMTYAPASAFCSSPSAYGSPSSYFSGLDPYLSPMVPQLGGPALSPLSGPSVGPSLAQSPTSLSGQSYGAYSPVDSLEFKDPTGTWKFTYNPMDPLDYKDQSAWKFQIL
Sequence of ELF4 (Q99607 whole entry): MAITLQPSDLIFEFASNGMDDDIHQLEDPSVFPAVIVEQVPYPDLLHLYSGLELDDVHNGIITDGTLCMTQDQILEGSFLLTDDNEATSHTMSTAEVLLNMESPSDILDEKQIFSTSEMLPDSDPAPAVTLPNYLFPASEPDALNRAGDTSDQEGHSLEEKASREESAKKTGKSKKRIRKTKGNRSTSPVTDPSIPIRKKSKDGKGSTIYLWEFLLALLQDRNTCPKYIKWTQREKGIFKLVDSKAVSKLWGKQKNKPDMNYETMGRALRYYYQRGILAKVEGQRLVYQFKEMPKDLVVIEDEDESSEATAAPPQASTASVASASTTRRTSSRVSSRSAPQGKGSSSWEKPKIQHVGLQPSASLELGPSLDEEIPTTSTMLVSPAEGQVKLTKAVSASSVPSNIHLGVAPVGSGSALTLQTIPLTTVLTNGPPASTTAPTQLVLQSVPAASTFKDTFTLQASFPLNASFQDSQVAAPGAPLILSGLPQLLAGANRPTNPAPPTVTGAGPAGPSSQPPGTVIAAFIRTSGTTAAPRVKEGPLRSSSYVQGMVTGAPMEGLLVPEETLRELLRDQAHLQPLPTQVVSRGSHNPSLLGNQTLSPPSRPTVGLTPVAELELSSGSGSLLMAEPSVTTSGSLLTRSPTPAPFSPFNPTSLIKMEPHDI
Sequence of HSF1 (Q00613 whole entry): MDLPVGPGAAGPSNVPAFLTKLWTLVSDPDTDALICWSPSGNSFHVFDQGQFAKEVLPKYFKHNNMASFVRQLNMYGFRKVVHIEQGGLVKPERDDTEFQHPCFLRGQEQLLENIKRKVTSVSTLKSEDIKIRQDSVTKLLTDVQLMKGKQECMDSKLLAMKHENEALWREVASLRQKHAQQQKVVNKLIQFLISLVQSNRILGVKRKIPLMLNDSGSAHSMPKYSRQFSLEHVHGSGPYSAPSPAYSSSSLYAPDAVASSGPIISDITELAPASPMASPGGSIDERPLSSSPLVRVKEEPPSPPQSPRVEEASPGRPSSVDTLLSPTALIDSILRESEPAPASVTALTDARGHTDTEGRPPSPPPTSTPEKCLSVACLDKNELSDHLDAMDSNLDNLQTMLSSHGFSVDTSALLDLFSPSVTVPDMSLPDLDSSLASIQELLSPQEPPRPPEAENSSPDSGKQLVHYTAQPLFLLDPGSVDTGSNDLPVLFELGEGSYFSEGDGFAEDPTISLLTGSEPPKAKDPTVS
Sequence of ETV1 (P50549 whole entry): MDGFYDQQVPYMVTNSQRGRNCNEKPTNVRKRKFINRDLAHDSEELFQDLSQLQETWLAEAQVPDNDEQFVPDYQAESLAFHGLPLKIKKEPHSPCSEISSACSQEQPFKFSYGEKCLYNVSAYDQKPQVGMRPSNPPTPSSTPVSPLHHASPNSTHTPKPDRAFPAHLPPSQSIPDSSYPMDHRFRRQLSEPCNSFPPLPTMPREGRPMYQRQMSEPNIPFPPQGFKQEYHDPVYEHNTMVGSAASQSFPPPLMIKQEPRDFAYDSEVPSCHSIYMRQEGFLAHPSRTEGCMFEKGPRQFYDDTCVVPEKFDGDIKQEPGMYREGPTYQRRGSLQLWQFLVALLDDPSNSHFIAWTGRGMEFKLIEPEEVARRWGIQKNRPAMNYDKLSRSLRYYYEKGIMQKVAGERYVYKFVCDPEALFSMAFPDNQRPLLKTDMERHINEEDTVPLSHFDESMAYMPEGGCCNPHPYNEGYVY
Sequence of ETV6 (P41212 whole entry): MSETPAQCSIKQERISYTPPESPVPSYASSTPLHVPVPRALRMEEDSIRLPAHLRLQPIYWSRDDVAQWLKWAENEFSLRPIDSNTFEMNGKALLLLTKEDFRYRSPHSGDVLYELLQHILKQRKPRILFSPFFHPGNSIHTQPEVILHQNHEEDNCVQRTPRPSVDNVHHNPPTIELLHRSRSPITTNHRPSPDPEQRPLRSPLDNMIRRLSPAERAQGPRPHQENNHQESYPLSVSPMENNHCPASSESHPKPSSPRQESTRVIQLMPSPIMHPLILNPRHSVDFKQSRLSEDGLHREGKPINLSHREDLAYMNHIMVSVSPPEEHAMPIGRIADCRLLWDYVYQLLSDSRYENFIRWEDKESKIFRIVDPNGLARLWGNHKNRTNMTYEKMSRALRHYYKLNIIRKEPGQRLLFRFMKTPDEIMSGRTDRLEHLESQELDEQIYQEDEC

On to TCAACT, for which the binding signal in assay [1] was 1.36 fold enrichment (6-mer frequency, TF over GST control); in assay [2], 1.26 fold enrichment (6-mer frequency, TF over GST control); in [3], 1.2 fold enrichment (6-mer frequency, TF over GST control); in assay [4], 1.32 fold enrichment (6-mer frequency, TF over GST control); in assay [5], 1.27 fold enrichment (6-mer frequency, TF over GST control); in [6], 1.36 fold enrichment (6-mer frequency, TF over GST control). Besides, the binding signal in assay [7] was 1.41 fold enrichment (6-mer frequency, TF over GST control); in assay [8], 1.37 fold enrichment (6-mer frequency, TF over GST control); in assay [9], 1.34 fold enrichment (6-mer frequency, TF over GST control); in assay [10], 1.26 fold enrichment (6-mer frequency, TF over GST control); in assay [11] it was 1.31 fold enrichment (6-mer frequency, TF over GST control); in assay [12], 1.32 fold enrichment (6-mer frequency, TF over GST control). Also, the binding signal in assay [13] was 1.34 fold enrichment (6-mer frequency, TF over GST control); in assay [14], 1.27 fold enrichment (6-mer frequency, TF over GST control); in assay [15] it was 1.12 fold enrichment (6-mer frequency, TF over GST control); in [16] it was 1.24 fold enrichment (6-mer frequency, TF over GST control); in assay [17] it was 1.31 fold enrichment (6-mer frequency, TF over GST control); in assay [18], 1.33 fold enrichment (6-mer frequency, TF over GST control).

(Values after publication PMC7862700, “An all-to-all approach to the identification of sequence-specific readers for epigenetic DNA modifications on cytosine”.)
